Screening data from PubChem.
BJeLR lethal = MLPCN primary cell-based screen for lethality selective to Ras in HRASV12 cells; BJeLR (HRASV12) viability, CellTiter-Glo ATP luminescence, 48 h; inhibition, % (concentration not given with the values); 300,000 compounds, 0.17% hits; AID 1554, 2009; in the data active = inhibition above about 50%; inconclusive = no clear call, values can overlap the other calls
BoNT A protease = BoNT/A light chain protease inhibitors, primary screen, biochemical, flow cytometry, MLPCN library; Botulinum neurotoxin type A light chain protease (Clostridium botulinum A str. ATCC 3502); multiplex microsphere protease substrate cleavage; inhibition, % at 10 µM; 360,000 compounds, 0.17% hits; AID 588499, 2011; also: plate controls were buffer without enzyme for full effect and enzyme alone for no effect
BoNT F protease = BoNT/F light chain protease inhibitors, primary screen, biochemical, flow cytometry, MLPCN library | Multiplex microsphere protease cleavage assay | 360,000 compounds, 0.22% hits | inhibition, % at 10 µM | Botulinum neurotoxin type F light chain protease (Clostridium botulinum); in the data active = inhibition above about 35%, passing the limit was not always enough; inconclusive = no clear call, values can overlap the other calls; also: plate controls were buffer without enzyme for full effect and enzyme alone for no effect
Anthrax LF inh2 = Bacillus anthracis LF protease inhibitors, primary screen, biochemical, multiplex microsphere, MLPCN library; Lethal factor (Bacillus anthracis), P15917; multiplex microsphere protease cleavage assay; inhibition, % at 10 µM; 360,000 compounds, 0.12% hits; AID 588501, 2011; also: plate controls were buffer without enzyme for full effect and enzyme alone for no effect
Target sequence (P15917 whole entry, looked up): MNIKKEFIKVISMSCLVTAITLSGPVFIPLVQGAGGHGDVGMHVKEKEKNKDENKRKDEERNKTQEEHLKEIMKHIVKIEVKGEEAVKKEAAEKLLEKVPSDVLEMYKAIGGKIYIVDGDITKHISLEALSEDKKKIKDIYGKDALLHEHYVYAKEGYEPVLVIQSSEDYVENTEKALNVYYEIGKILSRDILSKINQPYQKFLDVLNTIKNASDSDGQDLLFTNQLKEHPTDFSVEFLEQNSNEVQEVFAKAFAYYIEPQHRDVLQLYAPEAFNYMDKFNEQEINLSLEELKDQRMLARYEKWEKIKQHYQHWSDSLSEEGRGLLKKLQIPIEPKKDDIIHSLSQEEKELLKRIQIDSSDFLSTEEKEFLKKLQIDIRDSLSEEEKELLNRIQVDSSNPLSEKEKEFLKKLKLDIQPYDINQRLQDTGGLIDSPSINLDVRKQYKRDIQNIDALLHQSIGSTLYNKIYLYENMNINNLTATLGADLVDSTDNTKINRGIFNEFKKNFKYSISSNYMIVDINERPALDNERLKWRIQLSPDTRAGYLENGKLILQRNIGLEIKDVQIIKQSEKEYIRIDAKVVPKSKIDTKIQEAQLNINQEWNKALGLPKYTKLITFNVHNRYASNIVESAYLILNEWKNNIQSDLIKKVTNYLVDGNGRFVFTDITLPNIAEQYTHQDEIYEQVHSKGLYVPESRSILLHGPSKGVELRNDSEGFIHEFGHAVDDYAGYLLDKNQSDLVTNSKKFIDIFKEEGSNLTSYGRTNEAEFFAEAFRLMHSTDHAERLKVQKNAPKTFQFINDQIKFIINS
BH1578 lux ind = inducers of Vibrio cholerae quorum light production without autoinducers, primary screen, BH1578 luxS cqsA deficient, single point; AID 588436, 2011; V. cholerae BH1578 lux reporter, luminescence, 6 h; activation, % at 18.7 µM; 350,000 compounds, 0.16% hits; in the data active = activation mostly above about 9.7%, no sharp cut-off; inconclusive = no clear call, values can overlap the other calls; inactive = mostly below about 3.7%
Bead autofluor = counter-screen for toxin protease inhibitors: compound fluorescence. 360,000 compounds, 3.1% hits. AID 624483. compound autofluorescence counterscreen, microsphere flow cytometry; active compounds read high. fluorescence intensity (test concentration not listed); in the data active = fluorescence intensity above about 16000; inconclusive = no clear call, values can overlap the other calls
Numbers without * were called inactive; i = inactive; ? = inconclusive; . = no result given. An excerpt weighted towards active compounds, which were near 3.7% of everything screened. Rule as the data show it, unless noted: active = inhibition above about 30%; inconclusive = no clear call, values can overlap the other calls; inactive = below that.

SMILES	BJeLR lethal	BoNT A protease	BoNT F protease	Anthrax LF inh2	BH1578 lux ind	Bead autofluor
Cc1cc2c(c(=O)n1CCN(C)C)C(c1ccncc1)C(C#N)=C(N)O2 (stereo not drawn)	2.0	0.9	3.1	-5.2	i	3389
O=C(Nc1cccc(C(F)(F)F)c1)c1ccc2nc(N3C(=O)CCC3=O)sc2c1	-7.3	1.1	2.0	-2.4	i	22304*
O=C(Nc1cccc(-c2cn3cccnc3n2)c1)c1ccc(Br)o1	6.0	?	1.1	-4.3	-1.4	22911*
O=C(N1CCN(c2ccccc2)CC1)C(F)(F)C(F)F	-1.2	8.2	10.0	-12.2	2.1	20656*
Cc1c([N+](=O)[O-])cc(C(=O)Oc2ccc(Br)cc2C(=S)N2CCCCC2)cc1[N+](=O)[O-]	0.6	?	1.2	-2.9	-0.2	22033*
CC(=O)Nc1ccc(NC(=O)CCCSc2nc3ccccc3s2)cc1	-6.2	0.1	-5.5	7.4	i	4410
Cc1ccc(C(=O)Nc2ccc(Cl)cc2C(=O)c2ccccc2)cc1	.	1.0	-3.8	-1.0	1.0	23597*
O=C(CN1c2cccc3cccc(c23)S1(=O)=O)N1CCCCC1	.	-8.6	-17.2	-3.5	0.6	6988
Nc1ncnc(Nc2cc(C(F)(F)F)cc(C(F)(F)F)c2)n1	-9.1	-1.1	-13.9	-7.1	i	7092
N/C(=N\OC(=O)c1ccc(Cl)c([N+](=O)[O-])c1)c1ccccn1	14.4	-0.3	0.1	-5.6	-0.8	3119
COC(=O)c1ccc(N/C(C)=C/C(=O)c2ccc(C)o2)cc1	2.9	-0.5	-1.4	-3.9	i	16289*
COc1ccc(NC(=O)C2CCN(c3nc(C)cc(C)n3)CC2)cc1	10.5	0.9	6.6	16.3	i	9347
Fc1ccc(Oc2cnc3ccccc3n2)cc1	1.8	0.2	0.2	1.5	i	2246
CCn1cc(/C=C(\NC(=O)c2ccccc2)C(=O)NCCCn2ccnc2)c2ccccc21	.	-0.2	-5.2	-1.1	0.0	3048
CC12CCC(/C(=C/NNc3ccc([N+](=O)[O-])cc3[N+](=O)[O-])C1=O)C2(C)C (stereo not drawn)	.	0.2	-4.7	-3.5	4.5	3633
CCCn1nnc(NCc2ccc(OCc3cccs3)c(OC)c2)n1	-10.2	-0.8	-2.3	-2.3	i	17112*
NS(=O)(=O)c1ccc(N/C=C\C(=O)c2ccc(F)cc2)cc1	-21.9	-0.8	-6.0	-3.6	1.7	3191
COC(=O)c1cc(OC)c(OC)cc1NC(=O)CN1C(=O)c2ccccc2C1=O	-11.4	-0.6	-5.9	-13.0	i	5556
COc1cccc(NC(=O)NC2CCN(Cc3nnnn3Cc3ccc(F)cc3)CC2)c1	-4.5	-1.7	-6.4	5.4	-0.4	10898
COc1ccccc1N1CCN(c2nc3c(C)cccn3c(=O)c2C=O)CC1	0.0	?	2.3	-1.3	i	20185*
CCC(C)NC(=O)Nc1ccc2c(c1)N(C)C(=O)c1ccccc1S2 (stereo not drawn)	6.2	-0.2	1.3	-0.9	-1.4	16200*
CS(=O)(=O)N1CCN(c2ccccc2NC(=O)c2cc(Br)ccc2Cl)CC1	-4.8	0.0	-1.7	-6.1	i	4695
O=C(COc1ccc(S(=O)(=O)N2CCCC2)cc1Cl)NC1CC1	-5.2	-2.4	-0.1	-2.7	i	24369*
CCCNC(=O)c1c(N)n(-c2cccc(OC)c2)c2nc3ccccc3nc12	-1.2	?	8.0	7.6	i	20561*
COc1cnc(-c2ccccn2)nc1Sc1ccc(Cl)cc1	-10.5	?	-6.0	-1.7	i	21806*
SMILES	BJeLR lethal	BoNT A protease	BoNT F protease	Anthrax LF inh2	BH1578 lux ind	Bead autofluor
Cc1ccc(C(=Cc2ccc([N+](=O)[O-])cc2)C(=O)O)cc1	.	-0.3	-2.8	0.8	-2.9	3423
CS(=O)(=O)Nc1cccc(NC(=O)c2cccc3c(-c4ccc(F)c(F)c4)coc23)c1	.	-0.2	-3.2	-2.3	-0.4	4028
CCOc1ccc(-c2cc(C(=O)Nc3cccc(C(F)(F)F)c3)[nH]n2)c(C)c1	.	-0.3	3.1	-6.1	-0.2	4084
O=C(NNC(=O)c1ccccc1F)c1cccc(Cl)c1	.	-4.7	-6.5	0.0	-0.4	25813*
CC(=O)Nc1cc(-c2cccc(NS(C)(=O)=O)c2)cn2c(-c3ccc(F)c(Cl)c3)cnc12	.	0.4	0.8	-4.5	-3.7	3530
O=C(CCCN1C(=O)C(=Cc2ccc3c(c2)OCO3)SC1=S)Nc1ccc(C(=O)O)c(O)c1	.	0.8	3.1	-0.3	i	3820
CC1(C(=O)NS(=O)(=O)c2cccc(C#N)c2)CCN1C(=O)C/C=C/c1ccccc1 (stereo not drawn)	.	-0.1	2.1	-2.9	-4.5	2990
O=C(Nc1ccccc1)C1CCCCC1	-11.0	?	-0.9	-0.9	i	21764*
Cc1ccc(C(=O)n2cnnc2N)cc1	-0.8	?	-6.0	0.5	1.4	21599*
CCOc1ccccc1C(=O)NCC(=O)N(C)CC(=O)Nc1ccc(N2CCOCC2)cc1	.	0.2	-2.4	-3.5	-0.3	3823
COc1cccc(-c2nnc(SCC(=O)Nc3ccc(OC)c(OC)c3)n2N)c1	3.0	-1.5	-4.5	-1.3	-5.3	23134*
Cn1c(=O)cc(OCCCC(=O)N2CCCCC2)c2ccccc21	3.8	-0.8	-1.8	-2.4	-12.5	22743*
O=C(NCCN1CCOCC1)c1cc(-c2ccc(Br)cc2)on1	-1.0	-0.9	-6.6	-2.2	-0.5	10811
COc1cc(C=C(C#N)c2ccc([N+](=O)[O-])cc2)ccc1O	.	0.6	1.1	-1.7	-0.3	3266
O=C(Nc1ccn(Cc2ccc(Cl)cc2)n1)c1ccc2c(c1)OCO2	14.0	-3.0	-3.1	-1.7	i	24410*
CC1=C(C(N)=O)C(c2ccc(Cl)cc2Cl)n2ncnc2N1 (stereo not drawn)	-3.0	-0.4	-1.8	-0.7	-3.0	21777*
CC1CCN(C(=S)c2ccc(O)cc2)CC1	1.2	0.7	-0.1	-1.9	-2.0	22756*
COc1cccc(-c2nnc(SCCC(=O)O)n2C)c1	-1.9	0.4	-0.1	2.3	-0.2	23530*
COc1ccc(C2C(C(=O)c3cccs3)=C(O)C(=O)N2c2nncs2)cc1 (stereo not drawn)	4.7	?	1.4	-10.3	-2.3	22479*
CC(=O)Nc1ccc(NC(=O)C2CCCN(c3ncccn3)C2)cc1 (stereo not drawn)	-2.3	-0.8	0.7	-0.4	-0.1	4477
Cc1nccn1-c1ccc(NC(=O)[C@H]2O[C@@H](n3ccc(N)nc3=O)[C@H](O)[C@@H]2O)cc1	.	-0.4	-0.2	-3.1	.	5236
CCc1nc2c(OCCc3cccc(OC)c3)cccn2c1N(C=O)Cc1ccccc1	.	0.0	8.3	-3.8	-1.1	3045
